The source made the active and inactive calls. Unless noted, the rule behind the calls is not given here.
Assays:
[1] = A549 cell viability effects, profiling panel, calcein-AM fluorescence, 48 h, basal (AID 1162); conditions: higher = more signal; note: test concentration not given here
[2] = adipocyte viability effects, profiling panel, cell-based, 3T3-L1 adipocytes, calcein-AM fluorescence, 48 h, basal (AID 1163); conditions: 3T3-L1 adipocytes viability, higher = more signal; note: test concentration not given here
[3] = HepG2 cell viability effects, profiling panel, calcein-AM fluorescence, 48 h, basal (AID 1164); conditions: higher = more signal; note: test concentration not given here
[4] = MM1S cell viability effects, profiling panel, calcein-AM fluorescence, 48 h, basal (AID 1165); conditions: higher = more signal;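 note: viability of MM1S multiple myeloma cells under basal unstimulated conditions; test concentration not given here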
[5] = basal RPMI8226 viability, no added stimulus, profiling panel, cell-based, calcein-AM fluorescence, 48 h, PK04 Diversity Set (AID 1166); conditions: RPMI8226 myeloma viability, higher = more signal;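 note: cells grown under basal conditions without added stimulus; test concentration not given here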
[6] = basal HepG2 mitochondrial membrane potential changes, profiling panel, cell-based, JC-1 fluorescence, 24 h, 100 nL compound (AID 1167); conditions: higher = more signal; note: test concentration not given here
[7] = basal 3T3-L1 adipocyte mitochondrial potential changes, profiling panel, cell-based, JC-1 fluorescence, 3T3-L1 adipocytes, 24 h, 100 nL compound (AID 1168); conditions: JC-1 mitochondrial fluorescence, higher = more signal, called active from +8 up or from −8 down; note: test concentration not given here
[8] = basal RPMI8226 mitochondrial membrane potential changes, profiling panel, cell-based, JC-1 fluorescence, 24 h, 100 nL compound (AID 1169); conditions: RPMI8226 myeloma, JC-1 mitochondrial potential fluorescence, higher = more signal; note: test concentration not given here
[9] = basal MM1S mitochondrial membrane potential changes, profiling panel, cell-based, JC-1 fluorescence, 24 h, 100 nL compound (AID 1170); conditions: higher = more signal; note: test concentration not given here
[10] = A549 lung cancer cell viability effects, profiling panel, resazurin fluorescence, 24 h, PK04 Diversity Set (AID 1171); conditions: higher = more signal, called active from +8 up or from −8 down; note: test concentration not given here
[11] = HepG2 liver cancer cell viability effects, profiling panel, resazurin fluorescence, 24 h, PK04 Diversity Set (AID 1172); conditions: higher = more signal; note: test concentration not given here
[12] = basal S. cerevisiae growth modulation, no modifier, primary screen, OD600, strain BY4716, 24 h, basal condition (AID 1173); conditions: OD600, 24 h, higher = more signal, called active from +8 up or from −8 down
[13] = MM1S myeloma cell viability, profiling panel, resazurin fluorescence, basal, 24 h, PK04 Diversity Set (AID 1174); conditions: higher = more signal, called active from +8 up or from −8 down;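 note: MM1S multiple myeloma cell line; test concentration not given here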
[14] = target: Dihydroorotate dehydrogenase (quinone), mitochondrial (Plasmodium falciparum (isolate 3D7)) (UniProt Q08210); experiment: PfDHODH enzyme inhibitors, primary screen, biochemical, C-terminal His tag, absorbance 600 nm (AID 1175); conditions: DCIP absorbance 600 nm, higher = more signal, called active from +8 up or from −8 down;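 note: recombinant parasite enzyme with a five histidine tag at its C terminus; test concentration not given here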
Sequence of Dihydroorotate dehydrogenase (quinone), mitochondrial (Plasmodium falciparum (isolate 3D7)) (Q08210 whole entry, looked up): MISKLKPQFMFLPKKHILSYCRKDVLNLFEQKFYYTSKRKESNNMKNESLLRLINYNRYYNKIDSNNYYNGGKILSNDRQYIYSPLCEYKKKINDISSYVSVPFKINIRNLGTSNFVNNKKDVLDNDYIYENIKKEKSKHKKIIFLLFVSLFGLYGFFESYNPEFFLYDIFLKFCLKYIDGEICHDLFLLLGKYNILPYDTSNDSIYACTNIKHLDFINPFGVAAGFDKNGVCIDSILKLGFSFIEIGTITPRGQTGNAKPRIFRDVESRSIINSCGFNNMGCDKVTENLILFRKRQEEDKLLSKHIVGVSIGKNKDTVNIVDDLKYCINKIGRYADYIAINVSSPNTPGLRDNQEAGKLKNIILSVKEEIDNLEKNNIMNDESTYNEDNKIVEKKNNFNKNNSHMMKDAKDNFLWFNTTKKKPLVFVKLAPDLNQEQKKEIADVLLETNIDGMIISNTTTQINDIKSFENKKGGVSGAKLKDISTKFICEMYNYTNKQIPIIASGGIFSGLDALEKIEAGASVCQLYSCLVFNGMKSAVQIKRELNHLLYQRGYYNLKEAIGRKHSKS

[15] = P. aeruginosa biofilm formation inhibitors, primary screen, strain PAO1, LB-PBS medium, absorbance 600 nm (AID 1176); note: test concentration not given here; conditions: P. aeruginosa PAO1 growth/biofilm, A600, 12 h; higher = more signal
[16] = S. cerevisiae RM11-1a growth modifiers, primary screen, strain RM11-1a, OD600, basal, 24 h (AID 1177); conditions: OD600, 24 h, higher = more signal, called active from +8 up or from −8 down;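 note: cultures grown under basal conditions with no added stressor; test concentration not given here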
[17] = E. coli acrAB mutant growth effects, primary screen, E. coli filamentation inducers, strain DRC39, OD650, 24 h (AID 1178); conditions: higher = more signal, called active from +8 up or from −8 down;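 note: growth measured as culture turbidity by optical density at 650 nm; test concentration not given here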
[18] = E. coli acrAB mutant growth effects, primary screen, E. coli filamentation inducers, strain DRC39, OD650, 48 h (AID 1179);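 note: screen aims at cell division blockers that make cells filament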; conditions: E. coli DRC39 delta-acrAB growth, higher = more signal, called active from +8 up or from −8 down
[19] = RPMI8226 myeloma cell viability, profiling panel, resazurin fluorescence, basal, 24 h, PK04 Diversity Set (AID 1180); conditions: higher = more signal;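 note: RPMI8826 multiple myeloma cell line at 5000 cells per well; test concentration not given here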
[20] = target: E3 ubiquitin-protein ligase XIAP (Homo sapiens) (UniProt P98170); experiment: XIAP binders, primary screen, biophysical, small-molecule microarray, fluorescence 635 nm (AID 1181); conditions: small-molecule microarray binding, higher = more signal;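 note: score merges 667 nm emission and signal to noise over triplicate slides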
Sequence of E3 ubiquitin-protein ligase XIAP (Homo sapiens) (P98170 whole entry, looked up): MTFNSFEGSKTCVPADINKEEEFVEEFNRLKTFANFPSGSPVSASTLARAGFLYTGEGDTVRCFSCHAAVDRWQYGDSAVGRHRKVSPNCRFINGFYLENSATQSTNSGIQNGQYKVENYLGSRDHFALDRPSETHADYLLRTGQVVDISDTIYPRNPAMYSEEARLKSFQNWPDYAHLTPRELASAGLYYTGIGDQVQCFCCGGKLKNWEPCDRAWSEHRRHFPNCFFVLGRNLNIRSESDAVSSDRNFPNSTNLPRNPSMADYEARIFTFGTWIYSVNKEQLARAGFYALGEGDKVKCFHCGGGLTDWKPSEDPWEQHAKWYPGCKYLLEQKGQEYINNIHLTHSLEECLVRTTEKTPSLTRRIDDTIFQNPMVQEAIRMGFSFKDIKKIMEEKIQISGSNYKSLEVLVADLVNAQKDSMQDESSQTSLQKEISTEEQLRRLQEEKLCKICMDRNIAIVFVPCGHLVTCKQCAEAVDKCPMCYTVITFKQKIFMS

SMILES	z-score [1]	z-score [2]	z-score [3]	z-score [4]	z-score [5]	z-score [6]	z-score [7]	z-score [8]	z-score [9]	z-score [10]	z-score [11]	z-score [12]	z-score [13]	composite z-score [14]	z-score [15]	z-score [16]	z-score [17]	z-score [18]	z-score [19]	composite z-score [20]
COC(=O)[C@@]1(Cc2ccc(F)cc2)[C@H]2c3cc(C(=O)N(C)C)n(CCCNc4ccc(C(F)(F)F)cc4Cl)c3C[C@H]2CN1C(=O)c1ccccc1	-1.34	-0.851	-0.136	-0.84	-4.32	2.61	0.391 (inactive)	-0.777	-2.12	-1.85 (inactive)	-0.591	1.28 (inactive)	-1.98 (inactive)	-0.0269 (inactive)	0.439 (inactive)	0.482 (inactive)	-0.0949 (inactive)	0.29 (inactive)	-3.88	0.143
CN1C(=O)C2C(C1=O)C1C=C(c3ccc(CO)cc3)C2C(C2CC2)N1Cc1sc2ccccc2c1Cl (stereo not given)	-0.245	0.612	1.79	-3.2	-4.33	2.19	0.46 (inactive)	-0.957	-2.05	-2.15 (inactive)	0.0076	-1.82 (inactive)	-5.41 (inactive)	-1.46 (inactive)	0.255 (inactive)	1.2 (inactive)	0.225 (inactive)	0.0618 (inactive)	-3.3	0.262
Cn1c2c(c3ccccc31)C(=O)C1NC2C=CC1(C)C(=O)OCc1ccccc1 (stereo not given)	-0.618	-0.0704	0.583	-0.175	0.0208	0.603	-1.65 (inactive)	-0.0327	0.426	-0.078 (inactive)	0.0885	0.272 (inactive)	-1.35 (inactive)	-0.296 (inactive)	-0.253 (inactive)	-0.128 (inactive)	-1.33 (inactive)	-1.06 (inactive)	-1.2	0.0546
Cc1ccc([C@H]2C(C(=O)O)=C[C@@H](C(C)C)N2S(=O)(=O)c2ccc(C)cc2)cc1	-0.828	-0.762	-0.639	0.0411	-1.48	-0.713	-0.385 (inactive)	0.59	-0.809	-0.194 (inactive)	-0.357	-0.502 (inactive)	-0.645 (inactive)	-0.695 (inactive)	0.546 (inactive)	-0.577 (inactive)	-0.717 (inactive)	0.0184 (inactive)	-1.4	0.0264
C=CCNC(=O)[C@H]1[C@@H]2C(=O)O[C@@H](c3ccccc3)[C@@H](c3ccccc3)N2[C@@H](c2ccc(O)cc2)[C@]12C(=O)Nc1ccc(C#Cc3ccc(OC)cc3)cc12	-1.06	0.205	-1.78	-2.37	-4.35	-0.385	-0.0338 (inactive)	-1.22	-0.614	-0.989 (inactive)	-1.56	0.885 (inactive)	-1.57 (inactive)	-27 (active)	0.971 (inactive)	1.14 (inactive)	0.461 (inactive)	0.0221 (inactive)	-3.24	-0.0022
O=C(CS)NCCCCCCNC(=O)[C@H]1C[C@H]2C(=O)N3CCC[C@H]3C(=O)N2[C@H]1c1ccc(O)cc1	-0.683	0.646	0.0725	-0.213	1.07	-1.12	-0.0423 (inactive)	-0.0782	-0.419	0.985 (inactive)	0.301	0.152 (inactive)	-0.868 (inactive)	-0.504 (inactive)	0.0499 (inactive)	-0.458 (inactive)	-0.144 (inactive)	-0.516 (inactive)	-0.563	0.115
O=C1O[C@H](c2ccccc2)[C@H](c2ccccc2)N2[C@H]1[C@@H](C(=O)NC[C@H](O)c1ccccc1)[C@]1(C(=O)Nc3ccc(C#CC4=CCCCC4)cc31)[C@H]2c1ccc(O)cc1	-1.06	1.72	-1.25	-3.18	-3.47	-2.78	-0.683 (inactive)	-0.87	-0.544	0.237 (inactive)	-0.654	-0.48 (inactive)	-1.78 (inactive)	-2.16 (inactive)	2.02 (inactive)	1.62 (inactive)	0.146 (inactive)	0.165 (inactive)	-3.63	-0.124
O=C(NCC(O)CO)[C@@]1(Cc2ccccc2)N=C(c2ccc(OCCCO)cc2)O[C@H]1c1ccccc1 (stereo not given in full)	-0.125	1.2	-0.266	-1.93	-0.0748	0.4	0.366 (inactive)	-0.392	-0.223	0.564 (inactive)	0.531	-2.2 (inactive)	0.583 (inactive)	-0.507 (inactive)	0.41 (inactive)	-0.547 (inactive)	2.7 (inactive)	0.249 (inactive)	0.391	0.221
[N-]=[N+]=NCc1ccccc1[C@@H]1OC(c2ccc(OCCCO)cc2)=N[C@]1(Cc1ccccc1)C(=O)O	0.211	0.333	0.865	0.229	-0.767	-0.00992	-1.01 (inactive)	-0.0434	-0.969	0.45 (inactive)	1.18	-3.03 (inactive)	0.615 (inactive)	-0.101 (inactive)	0.466 (inactive)	0.703 (inactive)	0.305 (inactive)	-0.108 (inactive)	0.469	-0.0731
CCOC(=O)C[C@H]1[C@H](OC(=O)c2ccccc2-c2ccccc2)[C@@H](NC(=O)c2ccc(-c3ccccc3)cc2)c2cc(OCCCO)ccc2N1C(=O)c1ccccc1	0.168	0.405	0.188	0.0425	-0.602	1.5	0.247 (inactive)	-0.312	-0.0178	0.0248 (inactive)	-0.607	0.579 (inactive)	0.633 (inactive)	1.03 (inactive)	-0.341 (inactive)	1.61 (inactive)	1.39 (inactive)	0.53 (inactive)	0.608	-0.121
Cc1ccccc1/C=C/C=O	1.59	-0.345	0.93	-0.499	0.0415	1.65	1.39 (inactive)	0.426	-0.962	-0.122 (inactive)	0.779	-1.94 (inactive)	0.971 (inactive)	-0.464 (inactive)	-0.0902 (inactive)	-0.412 (inactive)	1.23 (inactive)	1.45 (inactive)	1.36	-0.141
O=C1OCC=C[C@H]2OC34C=CCN(CCN5CCOCC5)C(=O)[C@H]3N(CCCCCCO)C(=O)[C@@H]4[C@@H]12 (stereo not given in full)	-0.213	-0.0626	0.775	1.56	0.802	-0.00733	-0.199 (inactive)	1.11	0.858	-0.352 (inactive)	-0.151	-0.0603 (inactive)	0.501 (inactive)	-1.97 (inactive)	-0.677 (inactive)	-0.762 (inactive)	-0.193 (inactive)	0.0937 (inactive)	0.406	0.232
COCCOC(=O)N1C(=O)[C@@]2(c3cc(C#CC4(O)CCCCCC4)ccc31)[C@H](c1ccc(O)cc1)N1[C@H](c3ccccc3)[C@H](c3ccccc3)OC(=O)[C@H]1[C@@H]2C(=O)N1CCc2cc(OC)c(OC)cc2C1	-0.742	0.0633	-0.592	-0.435	-0.165	-0.206	-0.947 (inactive)	0.83	-0.494	1.65 (inactive)	2.14	-0.169 (inactive)	0.493 (inactive)	-0.102 (inactive)	-0.0242 (inactive)	-0.592 (inactive)	0.351 (inactive)	-0.8 (inactive)	0.0494	-0.313
O=C1O[C@@H](c2ccccc2)[C@@H](c2ccccc2)N2[C@@H](c3ccccc3OCCO)[C@]3(C(=O)Nc4ccc(C#CC5(O)CCCCCC5)cc43)[C@@H](C(=O)NC[C@H](O)c3ccccc3)[C@H]12	-0.724	0.737	-3.6	-3.31	-4.17	-1.14	0.986 (inactive)	-0.935	-1.98	-2.91 (inactive)	-2.02	0.934 (inactive)	-7.38 (inactive)	-0.516 (inactive)	1.66 (inactive)	2.41 (inactive)	-0.0933 (inactive)	-0.0241 (inactive)	-7.19	0.0264
COC(=O)[C@@]1(Cc2ccccc2)[C@H]2c3cc(C(=O)N(C)C)n(Cc4ccccc4)c3C[C@H]2CN1C(=O)c1ccccc1	-1.19	-0.93	-0.775	-0.143	-0.747	1.14	-0.655 (inactive)	0.599	-1.06	-0.407 (inactive)	-0.853	2.1 (inactive)	-1.5 (inactive)	-0.252 (inactive)	0.246 (inactive)	1.6 (inactive)	-0.656 (inactive)	-0.411 (inactive)	-1.05	0.294
O=C(NCC(O)CO)[C@]1(CCS(=O)(=O)c2ccccc2)N=C(c2ccc(OCCCO)cc2)O[C@@H]1c1ccccc1 (stereo not given in full)	-0.206	-0.13	-0.635	-0.37	-0.33	0.22	-1.3 (inactive)	-0.213	-0.824	0.562 (inactive)	-0.015	0.53 (inactive)	-0.57 (inactive)	-0.162 (inactive)	0.193 (inactive)	-0.702 (inactive)	-0.0686 (inactive)	-0.276 (inactive)	0.0882	-0.0203
CN(C)CCCCCCNC(=O)[C@@H]1C[C@@H]2C(=O)N[C@@H](Cc3ccccc3)C(=O)N2[C@@H]1c1cccc(OCCO)c1	-0.778	0.559	-0.857	0.802	-0.555	-1.02	-0.822 (inactive)	0.0287	0.316	-0.115 (inactive)	-0.272	-0.117 (inactive)	-0.826 (inactive)	-0.562 (inactive)	-0.695 (inactive)	-0.704 (inactive)	0.25 (inactive)	0.0332 (inactive)	-0.592	0.564
Cc1c(NC(=O)/C(C#N)=C/C=C/c2ccccc2)c(=O)n(-c2ccccc2)n1C	-0.864	0.287	0.458	0.142	0.24	-1.05	-0.113 (inactive)	0.305	0.56	-0.2 (inactive)	-0.0273	-0.0874 (inactive)	-0.335 (inactive)	0.316 (inactive)	0.242 (inactive)	-0.74 (inactive)	1.39 (inactive)	0.0139 (inactive)	0.161	0.313
